{"source": "PubChem BioAssay AID504834", "about": "(National Center for Advancing Translational Sciences (NCATS), 2011)", "note": "Several values for one entry are separate records, joined by “and”; a condition that tells them apart may be missing. Equal values may be shown once. Among all 320,000 compounds or so, about 22,000 (6.9%) were called active. Where a call stands in place of a potency, no number is given. Roughly 27% stayed inconclusive and do not appear here. Calls come from the whole dose curve; as a rule, active = well fitted inhibition curve with a large enough effect; inconclusive = small, poorly fitted or top-dose-only effect, or another doubt; inactive = no such curve, though single readings can be large or run the other way. This excerpt belongs to a sample that is enriched for actives. More than one record can exist for a structure, and the calls need not agree. Potency is the fitted concentration of half-maximal effect."}
{"experiment": "Primary qHTS for delayed death inhibitors of the malarial parasite plastid, 96 hour incubation", "details": "P. falciparum luciferase reporter growth; series mostly up to 28.7 µM", "how_it_was_run": "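Luminescence readout: decreased luciferase signal marks inhibited growth of reporter-expressing P. falciparum in infected red cells (2% hematocrit, 0.05% parasitemia final), exposed to compound two generations (96 h, 37 C, 5% CO2).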"}
{"smiles": "Cc1cc(C(=O)NCCc2ccc(Cl)cc2)n(-c2ccccc2)n1", "Potency": "inactive"}
{"smiles": "c1ccc2cc3c(NCCN4CCOCC4)ccnc3cc2c1", "Potency": "0.165 µM (active)"}
{"smiles": "CCOc1ccc(OCC)c(NC(=O)C2CCN(S(=O)(=O)c3c(C)noc3C)CC2)c1", "Potency": "inactive"}
{"smiles": "CCOc1ccc(NC(=O)CCC(=O)NNC(=O)NC2CCCCC2)cc1", "Potency": "inactive"}
{"smiles": "CCOC(=O)N1CCC(C(N)=O)CC1", "Potency": "inactive"}
{"smiles": "N#Cc1ccc(C(=O)OCC(=O)NC(=O)NC2CCCCC2)cc1", "Potency": "inactive"}
{"smiles": "CCN(C(=O)CSc1ncnc2sccc12)c1c(N)n(Cc2ccccc2)c(=O)[nH]c1=O", "Potency": "inactive"}
{"smiles": "COc1ccc(C2=NOC(Cn3nc(C(=O)NCc4ccc5c(c4)OCO5)cc3-c3ccccc3)C2)cc1", "note": "(stereo unspecified)", "Potency": "10.4 µM (active)"}
{"smiles": "Cc1ccc(C(=O)N(CC(=O)NC2CCCC2)c2ccc(F)cc2)s1", "Potency": "inactive"}
{"smiles": "COC(=O)c1ccc(OC(=O)c2cnccn2)cc1", "Potency": "inactive"}
{"smiles": "CN(CC1CCCN(CCc2cccc(C(F)(F)F)c2)C1)C(=O)c1ccc2nc[nH]c2c1", "note": "(stereo unspecified)", "Potency": "inactive"}
{"smiles": "O=Cc1cn(-c2ccccc2)nc1-c1ccccn1", "Potency": "inactive"}
{"smiles": "CCc1cccc(CC)c1NC(=S)Nc1ccc2cn[nH]c2c1", "Potency": "inactive"}
{"smiles": "CCOC(=O)CNC(=O)c1nn(-c2cccc(OC)c2)c(=O)c2ccccc12", "Potency": "inactive"}
{"smiles": "O=C(C1CCN(S(=O)(=O)c2ccc(Br)s2)CC1)N1CCN(c2ccccc2)CC1", "Potency": "inactive"}
{"smiles": "COc1ccc(OCC(=O)Nc2ccc(NC(=O)c3ccco3)c(C)c2)cc1", "Potency": "inactive"}
{"smiles": "COc1cc(NC(=O)N2CCOCC2)cc(OC)c1", "Potency": "inactive"}
{"smiles": "COc1ccc(-c2nc(SCC(=O)N3CCCC3)n[nH]2)cc1", "Potency": "inactive"}
{"smiles": "C#CC(C)(C)NC(=O)c1cnc(-c2ccccc2)nc1-c1ccccc1", "Potency": "inactive"}
{"smiles": "Cc1cccc(-c2nc3ccc(C(=O)NCCN4CCN(C)CC4)cc3nc2-c2cccc(C)c2)c1", "Potency": "11.7 µM (active)"}
{"smiles": "Cc1cc(-c2nnc(SCC(=O)Nc3ccc(S(N)(=O)=O)cc3)n2N)n[nH]1", "Potency": "inactive"}
{"smiles": "COC(=O)C1(C)NC(c2ccccc2OC)C2C(=O)N(c3ccccc3)C(=O)C21", "note": "(stereo unspecified)", "Potency": "inactive"}
{"smiles": "Cc1c([N+](=O)[O-])c(N)nn1C", "Potency": "inactive"}
{"smiles": "Cc1cccc(OCC(=O)Nc2ccccc2F)c1", "Potency": "inactive"}
{"smiles": "COc1cccc(CN(C)CC(=O)NCc2ccccc2Cl)c1OC", "Potency": "inactive"}
{"smiles": "CC1=NN(c2cccc(Cl)c2)C(=O)C12CC(C)=C(C)CS2", "note": "(stereo unspecified)", "Potency": "3.7 µM (active)"}
{"smiles": "Cn1c(=O)cc(SCC(=O)N2CCN(C(=O)c3ccco3)CC2)c2ccccc21", "Potency": "inactive"}
{"smiles": "Cc1ccc2c(c1)N(CC(=O)N1CCOCC1)C(=O)CO2", "Potency": "inactive"}
{"smiles": "CCOc1ccc(-c2nc(N)ncc2-c2ccccc2OC)c(O)c1", "Potency": "inactive"}
{"smiles": "CCOC(=O)c1c(C)[nH]c(C)c1S(=O)(=O)NCCCc1ccco1", "Potency": "inactive"}
{"smiles": "O=C(NCc1ccccc1)c1ccc(CNc2c(N3CCCC3)c(=O)c2=O)cc1", "Potency": "inactive"}
{"smiles": "O=C(O)c1ccc(Cn2c(=S)[nH]c3cc(Cl)ccc3c2=O)cc1", "Potency": "inactive"}
{"smiles": "CC(=O)Nc1ccc(NC(=O)CCCNC(=O)c2ccc(Cl)cc2)cc1", "Potency": "inactive"}
{"smiles": "Cc1ccc(NC(=O)CCN2C(=O)c3ccccc3C2=O)cc1C", "Potency": "inactive"}
{"smiles": "COc1ccc(C(CC(=O)N2CCN(c3ccccc3)CC2)c2c(O)cc(OC)cc2OC)cc1", "note": "(stereo unspecified)", "Potency": "11.7 µM (active)"}
{"smiles": "CN(C)S(=O)(=O)c1ccc(NC(=O)N2CCOCC2)cc1", "Potency": "inactive"}
{"smiles": "CC1(C)CC(=O)C=C(c2ccc3ncccc3c2)C1", "Potency": "inactive"}
{"smiles": "COc1ccc(CCNC(=O)CSc2nc(C)nc3c2oc2ccccc23)cc1OC", "Potency": "5.86 µM (active)"}
{"smiles": "CN1CCN(C(=O)C(=O)c2cn(CC(=O)N3CCCC3)c3ccccc23)CC1", "Potency": "inactive"}
{"smiles": "O=C(NCc1cccs1)c1ccc(CS(=O)Cc2ccccc2Cl)o1", "note": "(stereo unspecified)", "Potency": "inactive"}
{"smiles": "CCC(=O)Nc1ccc(Nc2nc(Cl)nc(Nc3ccc(NC(=O)CC)cc3)n2)cc1", "Potency": "inactive"}
{"smiles": "Cc1nc(NC(=O)c2ccc3c(c2)OCCO3)ccc1Br", "Potency": "inactive"}
{"smiles": "Cc1ccc(OCC(=O)Nc2ccc3oc(=O)ccc3c2)cc1C", "Potency": "inactive"}
{"smiles": "COc1cc(-c2cc(C(=O)OCC(=O)Nc3ccc4c(c3)OCO4)c3ccccc3n2)cc(OC)c1OC", "Potency": "inactive"}
{"smiles": "CC(=O)Oc1ccc2c(=O)oc(-c3ccc([N+](=O)[O-])cc3)nc2c1", "Potency": "2.33 µM (active)"}
{"smiles": "C=C(C)COc1ccc(-c2n[nH]c(C)c2-c2ccccc2OC)c(O)c1", "Potency": "11.7 µM (active)"}
{"smiles": "CC(Sc1nnc(CNC(=O)c2ccccc2F)n1C)C(=O)Nc1nccs1", "note": "(stereo unspecified)", "Potency": "inactive"}
{"smiles": "O=S(=O)(c1ccc(-c2ccno2)s1)N1CCCCC1", "Potency": "inactive"}
{"smiles": "N#Cc1c(C(F)(F)F)cc(-c2cccs2)nc1N1CCCCC1", "Potency": "10.4 µM (active)"}
{"smiles": "CCn1c(SCC(=O)Nc2ccc(C)cc2)nc2nc3c(cc2c1=O)CCCC3", "Potency": "14.7 µM (active)"}
{"smiles": "Cc1ccc(-n2c(SCC(=O)N3CCC(C(=O)O)CC3)nc3ccccc3c2=O)cc1C", "Potency": "inactive"}
{"smiles": "O=C(CN1CCCCC1)Nc1ccc(Br)cc1C(=O)c1ccccc1Cl", "Potency": "1.85 µM (active)"}
{"smiles": "COc1cc(F)c(C2=CC(=O)CC(C)(C)C2)cc1F", "Potency": "inactive"}
{"smiles": "CC(=O)c1ccc(S(=O)(=O)NC2CC(=O)N(c3ccc4c(c3)OCCO4)C2)cc1", "note": "(stereo unspecified)", "Potency": "inactive"}
{"smiles": "Cc1ccccc1NCC(=O)N/N=C\\c1ccc([N+](=O)[O-])s1", "Potency": "inactive"}
{"smiles": "CCCCCc1ccc(-c2cn(Cc3ccc4ccccc4c3)nn2)cc1", "Potency": "inactive"}
{"smiles": "CCOC(=O)C1CCN(C(=O)Nc2ccc(Cl)cc2)CC1", "Potency": "inactive"}
{"smiles": "COC(=O)c1c(C)oc(C)c1S(=O)(=O)Nc1ccc(C(C)C)cc1", "Potency": "inactive"}
{"smiles": "CCOC(=O)C1CCN(C(=O)C2CCN(S(=O)(=O)c3c(C)noc3C)CC2)CC1", "Potency": "4.15 µM (active)"}
{"smiles": "Cc1ccc(S(=O)(=O)N2CCN(C(=O)c3ccc(-n4cncn4)c([N+](=O)[O-])c3)CC2)cc1", "Potency": "inactive"}
{"smiles": "CCN(CC(=O)Nc1ccccc1C(F)(F)F)C(=O)CSCc1c(C)noc1C", "Potency": "inactive"}
{"smiles": "CCC(=O)N(CCc1ccccc1)Cc1cc2cc(C)ccc2[nH]c1=O", "Potency": "inactive"}
{"smiles": "CCC1(CC)NC(=O)N(CC(=O)OCC(=O)c2cc(C)c(C)cc2C)C1=O", "Potency": "inactive"}
{"smiles": "CC(C)(C)N(Cc1ccccc1)C(=O)c1ccncc1", "Potency": "inactive"}
{"smiles": "COc1ccc(C(=O)NC2=NCCS2)c(OC)c1", "Potency": "inactive"}
{"smiles": "CCCC[N+]1(C)C2CC(OC(=O)C(CO)c3ccccc3)CC1C1OC12", "note": "(stereo unspecified)", "Potency": "inactive and 1.2 µM (active)"}
